Measured values: the antibiotic and cytotoxicity screens of Wong et al. (2023)
The whole screen tested about 39,000 compounds, of which about 3,300 (8.5%) were called active. The list comes from a sample in which actives are over-represented; it also holds similar structures and randomly drawn compounds.

tested on: HepG2; assay: cytotoxicity call (relative viability < 0.9); conditions: 10 µM

SMILES | cytotoxicity call
COCCN(C)C(=O)c1ccc2nnc([C@H]3CN(S(C)(=O)=O)CCN3C)n2c1 | inactive
CCSc1nc(-c2ccc(C)cc2)cc(C(F)(F)F)c1C#N | inactive
CC(C)=C[C@H]1[C@@H](c2nc3ccc(Br)cc3[nH]2)C1(C)C | inactive
C[C@@H]1CN([C@H](C)CO)C(=O)Cc2cc(NC(=O)c3ccncc3)ccc2O[C@H]1CN(C)Cc1ccc(-c2ccccc2)cc1 | inactive
C[C@H]1CN([C@@H](C)CO)C(=O)c2c(c3ccccc3n2C)-c2ccccc2CO[C@H]1CN(C)CC1CCCCC1 | inactive
C[C@@H]1CN([C@@H](C)CO)C(=O)Cc2cc(NC(=O)Cc3ccccc3)ccc2O[C@H]1CN(C)S(=O)(=O)c1cccs1 | inactive
CC1CN(c2c(F)c(N)c3c(=O)c(C(=O)O)cn(C4CC4)c3c2F)CC(C)N1 (stereo not drawn) | inactive
O=C1O[C@H](c2ccccc2)[C@H](c2ccccc2)N2[C@H]1[C@@H](C(=O)N1CCN(c3ncccn3)CC1)[C@]1(C(=O)Nc3ccc(C#CC4(O)CCCCCC4)cc31)[C@H]2c1ccc(OCCO)cc1 | inactive
CNCc1ccncc1 | inactive
O=C(NC(=O)N1CCOCC1)c1ccc(S(=O)(=O)N2CCOCC2)cc1 | inactive
C[C@@H]1CN([C@@H](C)CO)C(=O)c2cc(/C=C/c3ccccc3)cnc2O[C@@H]1CN(C)C(=O)CN1CCOCC1 | inactive
COc1ccc(S(=O)(=O)N(C)C[C@@H]2Oc3ccc(NS(=O)(=O)c4cccs4)cc3C(=O)N([C@H](C)CO)C[C@H]2C)cc1 | inactive
COc1ccc(NC(=O)Nc2cccc3c2O[C@H](CN(C)Cc2ccc(-c4ccccc4)cc2)[C@H](C)CN([C@H](C)CO)C3=O)cc1 | active
C[C@@H]1CCCCO[C@H](CN(C)C(=O)Nc2cccc3ccccc23)[C@@H](C)CN([C@H](C)CO)C(=O)c2cc(NC(=O)C3CCCCC3)ccc2O1 | inactive
O=C(C[C@H]1C[C@@H]2c3cc(NS(=O)(=O)c4ccccc4)ccc3O[C@@H]2[C@@H](CO)O1)NC1CCCCC1 | inactive
NCC[C@H]1CC[C@H](NC(=O)C2CC2)[C@H](CO)O1 | inactive
C#CC1(O)CCC2C3CCc4cc(OC)ccc4C3CCC21C (stereo not drawn) | active
C[C@@H]1CN([C@H](C)CO)C(=O)Cc2cc(NS(=O)(=O)c3ccccc3)ccc2O[C@@H]1CN(C)Cc1ccc(Oc2ccccc2)cc1 | active
C[C@@H]1CCCCO[C@H](CN(C)S(=O)(=O)c2ccccc2)[C@H](C)CN([C@@H](C)CO)C(=O)c2cc(NC(=O)c3ccccc3)ccc2O1 | inactive
C[C@@H]1CCCCO[C@@H](CN(C)C(=O)Nc2ccc(F)cc2)[C@H](C)CN([C@H](C)CO)C(=O)c2cc(NC(=O)Cc3ccccc3)ccc2O1 | inactive
COc1c2ccoc2c(OC)c2oc(=O)ccc12 | active

SMILES | cytotoxicity call
CN1CCc2cccc3c2C1Cc1ccc(O)c(O)c1-3.Cl (stereo not drawn) | active
CN(C)S(=O)(=O)N1CCO[C@@H]2CN(c3ncc(F)cn3)C[C@@H]21 | inactive
CCCCCCCCCC(=O)N[C@H]1[C@H](Oc2c3cc4cc2Oc2ccc(cc2Cl)[C@@H](O[C@@H]2O[C@H](CO)[C@@H](O)[C@H](O)[C@H]2NC(C)=O)[C@@H]2NC(=O)[C@H](NC(=O)[C@@H]4NC(=O)[C@H]4NC(=O)[C@@H](Cc5ccc(c(Cl)c5)O3)NC(=O)[C@@H](N)c3ccc(O)c(c3)Oc3cc(O)cc4c3)c3ccc(O)c(c3)-c3c(O[C@H]4O[C@H](CO)[C@@H](O)[C@H](O)[C@@H]4O)cc(O)cc3[C@H](C(=O)O)NC2=O)O[C@H](CO)[C@@H](O)[C@@H]1O | inactive
C[C@@H]1CCCCO[C@@H](CN(C)Cc2ccc(C(=O)O)cc2)[C@@H](C)CN([C@H](C)CO)C(=O)c2cc(NS(=O)(=O)c3ccc(F)cc3)ccc2O1 | inactive
O=C(O)CNc1ncccc1O | inactive
N#Cc1cccc(NCCN2CCNC2=O)n1 | inactive
Cc1ccc(NC(=O)c2cc(=O)[nH]c(=O)[nH]2)cc1 | inactive
CCNC(=O)[C@H]1[C@H](CO)[C@H]2Cn3c(ccc(-c4ccc(OC)cc4)c3=O)[C@@H]1N2S(C)(=O)=O | inactive
C[C@@H]1CCCCO[C@H](CN(C)C(=O)Nc2ccc(C(F)(F)F)cc2)[C@H](C)CN([C@H](C)CO)C(=O)c2cc(NC(=O)Nc3ccccc3)ccc2O1 | inactive
C[C@@H]1CN([C@@H](C)CO)C(=O)Cc2cc(NC(=O)Cc3ccccc3)ccc2O[C@@H]1CN(C)Cc1ccc(Oc2ccccc2)cc1 | active
COc1ccc(S(=O)(=O)Nc2ccc3c(c2)CC(=O)N([C@H](C)CO)C[C@H](C)[C@H](CN(C)C)O3)cc1 | inactive
C[C@H](O)C#Cc1cnc2c(c1)C(=O)N([C@H](C)CO)C[C@@H](C)[C@H](CN(C)Cc1cncnc1)O2 | inactive
C[C@@H]1CN([C@@H](C)CO)C(=O)c2cc(NC(=O)Cc3ccccc3)ccc2O[C@H]1CN(C)Cc1ccc(C(=O)Nc2ccccc2N)cc1 | inactive
CC(=O)NCCCC[C@@H]1NC(=O)[C@@H]2C[C@H](C(=O)NCCCCCNC(=O)CS)[C@H](c3cccc(OCCO)c3)N2C1=O | inactive
Cc1ccc(S(=O)(=O)N(C)C[C@H]2Oc3ccc(NC(=O)Nc4ccc(C(F)(F)F)cc4)cc3C(=O)N([C@H](C)CO)C[C@H]2C)cc1 | active
O=C1CCOC[C@@H]2CCCN12 | inactive
C[C@H]1CN([C@@H](C)CO)S(=O)(=O)c2ccc(C#CC3(O)CCCC3)cc2O[C@H]1CN(C)C(=O)Nc1ccccc1 | inactive
C[C@@H]1CN([C@@H](C)CO)C(=O)c2cc(NC(=O)CCCN(C)C)ccc2O[C@H]1CN(C)C(=O)Nc1ccc(F)cc1 | inactive
COc1ccc([C@H]([C@H](Cc2ccccc2)OC(C)=O)N(C[C@H](/C=C/c2ccccc2)CC(=O)N(C)C)[C@@H](Cc2ccccc2)C(OC)OC)cc1 | active
Cc1ccc(S(=O)(=O)Nc2ccc3c(c2)C(=O)N([C@H](C)CO)C[C@@H](C)[C@@H](CN(C)C(=O)Nc2ccc4c(c2)OCO4)OCCCC[C@H](C)O3)cc1 | inactive
COC(=O)c1c2oc(c1C(=O)OC)C(=O)N[C@H](Cc1ccccc1)Cn1cc(nn1)CNC(=O)[C@@H](Cc1ccccc1)NC(=O)N[C@@H](COC(=O)NCCCCCC(=O)NO)CC2 | inactive

SMILES | cytotoxicity call
Cc1ccc(Cc2nc(-c3ccc(Cl)cc3)cs2)cc1 | active
Cc1ccc(S(=O)(=O)Nc2ccc3c(c2)C(=O)N([C@@H](C)CO)C[C@@H](C)[C@H](CN(C)CC2CCCCC2)OCCCC[C@H](C)O3)cc1 | inactive
C[C@@H]1CN([C@@H](C)CO)C(=O)c2cc(C#CC3CC3)cnc2O[C@H]1CN(C)S(=O)(=O)c1cccc(F)c1 | inactive
O=C(C[C@@H]1C=C[C@@H](NS(=O)(=O)c2ccccc2)[C@H](CO)O1)NCc1ccncn1 | inactive
C[C@@H]1CN([C@H](C)CO)C(=O)c2cccc(NS(=O)(=O)c3ccccc3)c2O[C@@H]1CN(C)Cc1ccc(-c2ccccc2)cc1 | active
C[C@@H]1[C@@H]([Si](C)(C)F)[C@H](CC(=O)N2Cc3ccccc3C[C@H]2CO)O[C@@]12C(=O)N(c1ccccc1)c1ccccc12 | inactive
CC(C)NC(=O)Nc1ccc2c(c1)C(=O)N([C@@H](C)CO)C[C@H](C)[C@@H](CN(C)CC1CCCCC1)OCCCC[C@H](C)O2 | inactive
COc1ccc(C#Cc2ccc3c(c2)[C@]2(C(=O)N3)[C@H](c3ccc(O)cc3)N3[C@H](c4ccccc4)[C@H](c4ccccc4)OC(=O)[C@H]3[C@@H]2C(=O)N2CCCCCCC2)cc1 | inactive
COc1ccc(S(=O)(=O)Nc2cccc3c2O[C@@H](CN(C)C(=O)NC(C)C)[C@H](C)CN([C@@H](C)CO)C3=O)cc1 | inactive
C[C@H]1CN([C@@H](C)CO)C(=O)Cc2cc(NC(=O)Nc3ccc(F)cc3)ccc2O[C@@H]1CN(C)Cc1ccc(-c2ccccc2)cc1 | active
CC1(C)CC[C@]2(C(=O)O[C@@H]3O[C@H](CO[C@@H]4O[C@H](CO)[C@@H](O)[C@H](O)[C@H]4O)[C@@H](O)[C@H](O)[C@H]3O)CC[C@]3(C)C(=CC[C@H]4[C@@]5(C)CC[C@H](O[C@@H]6OC[C@H](O)[C@H](O)[C@H]6O)C(C)(C)[C@@H]5CC[C@]43C)[C@@H]2C1 | inactive
CCS(=O)(=O)Nc1ccc2c(c1)C(=O)N(C)[C@@H]1CC[C@H](CC(=O)N[C@H]3CCN(Cc4ccccc4)C3)O[C@@H]1CO2 | inactive
Cc1ccc(S(=O)(=O)Nc2ccc3c(c2)C(=O)N([C@H](C)CO)C[C@H](C)[C@@H](CN(C)C(=O)NC2CCCCC2)OCCCC[C@H](C)O3)cc1 | inactive
CCc1nc2ccc(C(=O)Nc3cc(-c4ccccc4)ccc3OC)cn2c1N(C)C(=O)c1cccc(OC)c1 | inactive
C[C@@H]1CN([C@@H](C)CO)C(=O)c2cc(C#Cc3ccccc3F)cnc2O[C@H]1CN(C)C(=O)Cc1ccncc1 | inactive
CC(C)c1cn(CC[C@H]2CC[C@H](N)[C@@H](CO)O2)nn1 | inactive
C[C@@H]1CN([C@H](C)CO)C(=O)c2cc(NS(=O)(=O)c3ccc(Cl)cc3)ccc2O[C@@H](C)CCCCO[C@@H]1CN(C)Cc1ccc2c(c1)OCO2 | inactive
O=C(C[C@@H]1CC[C@@H]2[C@H](COC[C@H](O)CN2C(=O)Nc2ccc(Cl)cc2)O1)NC1Cc2ccccc2C1 | inactive
C[C@@H]1COC(=O)[C@@H](Cc2ccc(F)cc2)CCC=CC[C@@H](CC(=O)N[C@H](CO)Cc2ccccc2)C(=O)N1 | inactive
CC(C)NC(=O)Nc1cccc2c1O[C@H](CN(C)C(=O)NC1CCCCC1)[C@@H](C)CN([C@@H](C)CO)C2=O | inactive
Cc1ccc(S(=O)(=O)Nc2ccc3c(c2)C(=O)N([C@H](C)CO)C[C@H](C)[C@@H](CN(C)Cc2ccc(Cl)c(Cl)c2)O3)cc1 | active
